Assay [1] deals with Lysosomal acid glucosylceramidase (Homo sapiens) (UniProt P04062). The experiment in a line: Glucocerebrosidase-p2 (AID 348; in the data active = potency below about 10 µM; also: potency is read from the fitted curve at half-maximal effect). The conditions noted are these: purified GBA, blue fluorogenic substrate, 40 min. Summed up:
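Normal human glucocerebrosidase (0.2 nM) with blue fluorogenic substrate (80 uM final) in citrate/phosphate pH 5.9 with 10mM sodium taurocholate, 0.01% tween-20; 40 min RT, NaOH/glycine stop; fluorescence Ex 365/Em 440; AC50 from a titration from 0.6 nM upwards.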

Assay [2] is described as follows: AP1 Signaling Pathway (AID 357). Also: % is scaled to controls: 0 for no effect and ±100 for the full control effect. The conditions noted are these: ME-180 AP-1-bla reporter, EGF-induced, beta-lactamase ratio, 5 h; at 7.69 µM (top of the series) unless noted. Summed up: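 Cells are seeded overnight, exposed to compound titrations and an EC50 level of EGF for 5 hours at 37 °C, then loaded with CCF4 dye for 2.5 hours. Beta-lactamase activity under the AP-1 element is read as a blue/green ratio.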

In assay [3] the target is Cytochrome P450 1A2 (Homo sapiens) (UniProt P05177). The experiment in a line: p450-cyp1a2 (AID 410; calls by dose curve; also: potency is read from the fitted curve at half-maximal effect). The conditions noted are these: recombinant CYP1A2, luciferin-ME demethylation, luminescence; series mostly up to 57 µM. The gist of the method: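 20nM CYP1A2, 100uM Luciferin-ME (=Km), 100mM KPO4; cpd 10 min RT; +NADPH regen, 60 min RT; stop/detect 20 min; luminescence. Normalized to furafylline 57 uM = full inhibition.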
Chain of Cytochrome P450 1A2 (Homo sapiens) (P05177 whole entry, looked up): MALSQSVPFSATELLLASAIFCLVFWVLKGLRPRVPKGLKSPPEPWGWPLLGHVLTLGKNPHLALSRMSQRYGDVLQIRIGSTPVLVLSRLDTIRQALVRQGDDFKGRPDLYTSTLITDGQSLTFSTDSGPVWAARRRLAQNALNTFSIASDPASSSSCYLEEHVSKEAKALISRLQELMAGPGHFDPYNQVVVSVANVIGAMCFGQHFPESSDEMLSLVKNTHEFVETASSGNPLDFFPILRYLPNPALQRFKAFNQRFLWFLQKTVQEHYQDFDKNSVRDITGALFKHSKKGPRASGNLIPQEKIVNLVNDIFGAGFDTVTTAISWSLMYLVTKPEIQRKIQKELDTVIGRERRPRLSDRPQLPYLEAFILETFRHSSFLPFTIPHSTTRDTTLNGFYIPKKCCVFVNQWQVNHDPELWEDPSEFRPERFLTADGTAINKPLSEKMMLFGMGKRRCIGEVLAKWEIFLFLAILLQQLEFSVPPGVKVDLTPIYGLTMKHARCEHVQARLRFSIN

A short description of assay [4]: NFAT Signaling Pathway (AID 444).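 Also: carbachol stimulus at about its EC50 of 1 µM final; % is scaled to controls: 0 for no effect and ±100 for the full control effect.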 To be noted: Jurkat NFAT-bla M1, carbachol, beta-lactamase ratio, 5 h; at 7.69 µM (top of the series) unless noted. Summed up: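 Jurkat cells carrying an NFAT-driven β-lactamase reporter and co-transfected muscarinic M1 receptor were treated with compound plus carbachol (1 uM final, an EC50 level) for 5 h at 37 °C. CCF4 loading followed for 1 h at RT; 460/530 nm ratio gave %activity.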

Assay [5] in a line: Stat Signaling Pathway (AID 446).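 Also: ME-180 cervical cancer cells given 40 pM IL-6 alongside compound; SIE-controlled beta-lactamase reporter measured as 460/530 nm FRET emission ratio; % is scaled to controls: 0 for no effect and ±100 for the full control effect.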 The conditions noted are these: ME-180 (cervical carcinoma) SIE beta-lactamase reporter, IL-6 stimulated, 5 h; at 7.69 µM (top of the series) unless noted. Summed up: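 Compound effects on IL-6-induced STAT reporter activity were measured in ME-180 cells. After overnight culture, cells were co-treated with 40 pM IL-6 for 5 hrs before beta-lactamase substrate loading at room temperature.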

Assay [6] addresses Glucocorticoid receptor (Homo sapiens) (UniProt P04150). Nature of the assay: GR-GFP Redistribution (AID 450;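 active = compounds whose dose series gives a full or clear partial fitted curve of increased nuclear translocation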; also: potency is read from the fitted curve at half-maximal effect). The conditions noted are these: U2OS GR-GFP nuclear translocation, laser cytometry, 2 h.
Assay [7] has the same target. Nature of the assay: GR-EFC Redistribution (AID 451; calls by dose curve; also: potency is read from the fitted curve at half-maximal effect). The conditions noted are these: CHO-K1 GR-EFC translocation, beta-gal luminescence, 2 h. Summed up: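 CHO-K1 cells stably expressing nuclear-localized β-gal enzyme acceptor and GR fused C-terminally to the enzyme donor fragment; ligand-driven nuclear translocation restores β-gal by complementation. Compounds titrated up to 46 uM final, 2 h at 37 °C; luminescence read.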

Assay [8] concerns the target Mitogen-activated protein kinase 10 (Mus musculus) (UniProt Q61831). Nature of the assay: JNK3 AlphaScreen Assay (AID 530).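 Also: kinase came from lysate of stimulated human HepG2 cells; signal reports phosphorylation of biotinylated GST-cJun 1-79 at Ser73 with 10 µM ATP; % is scaled to controls: 0 for no effect and ±100 for the full control effect.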 The conditions noted are these: JNK3 lysate, c-Jun phosphorylation; series mostly up to 57.1 µM. The gist of the method:
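Biotinylated GST-cJun(1-79) served as substrate for JNK3 in HepG2 lysates stimulated with IL-1beta and TNF-alpha. ATP was 10 uM final, pH 7.6. Ser73 phosphorylation was quantified by AlphaScreen (680 nm excitation).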

Assay [9] deals with 3',5'-cyclic-AMP phosphodiesterase 4B (Homo sapiens) (UniProt Q07343). The experiment in a line: qHTS Assay for Inhibitors of PDE-IV (AID 607; active = well fitted activation curve with a large enough effect in the main read-out, with a control signal flat, not every such curve was filed as active; also: % of control where 0% means no effect). To be noted: HEK293 ACTOne CNG channel cells, membrane potential fluorescence; series mostly up to 22.9 µM. Summed up:
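ACTOne HEK293 cells carry a modified cAMP-gated CNG channel and express endogenous PDE4; plated 1000 cells/well, compounds up to 22.9 uM final. Membrane-potential dye fluorescence (ex 535/em 590) was read; parental cells received 10 uM forskolin + 100 uM RO 20-1724.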
For orientation: qHTS replaces the single test concentration by a dilution series.

Assay [10] has as its target Cytochrome P450 3A4 (Homo sapiens) (UniProt P08684). The experiment in a line: qHTS Assay for Activators of Cytochrome P450 3A4 (AID 885; active = well fitted curve in the direction sought with a large enough effect; an effect the other way counts as inactive or inconclusive; also: nearly all actives have a fitted effect of over 65% in size). To be noted: recombinant CYP3A4, Luciferin-PPXE luminescence, 60 min; series mostly up to 57.1 µM. The gist of the method:
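CYP3A4 activity: Luciferin-PPXE O-dealkylation, 25uM substrate, 200mM KPO4, RT throughout. Read-out is luciferase luminescence; higher values reflect activation.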

Assay [11] is described as follows: qHTS Assay for Lipid Storage Modulators (AID 1519; calls by dose curve). The conditions noted are these: Drosophila S3 cells, BODIPY lipid droplet/cell ratio, laser cytometry, cells loaded with oleic acid; for activity change, negative = inhibition: at 57.5 µM (top of the series). The gist of the method:
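Cells seeded at 5,000 per well were treated with compounds over a concentration series and loaded with oleic acid (400 uM, as added). Lipid droplet fluorescence (488 nm excitation, 500-530 nm channel) was read by laser-scanning cytometry and normalized to 20 uM Triacsin C.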

The target of assay [12] is Dual specificity protein kinase CLK4 (Homo sapiens) (UniProt Q9HAZ1). The experiment in a line: qHTS Assay for Inhibitors of CDC-like Kinase 4 (ADP-FP Assay) (AID 1795; active = well fitted curve in the direction sought with a large enough effect; an effect the other way counts as inactive or inconclusive;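 also: recombinant human CLK4 phosphorylating RS repeat peptide at 1 µM ATP; % is scaled to controls: 0 for no effect and ±100 for the full control effect; nearly all actives have a fitted effect of over 60% in size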). The conditions noted are these: Transcreener ADP fluorescence polarization; series mostly up to 50 µM. The gist of the method:
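FP readout: Orange Transcreener ADP2 tracer (4 nM) plus ADP antibody, read after 30 min at room temperature. Kinase step: 6.25 nM Clk4, 100 uM RS peptide, 1 uM ATP, pH 7.5, 1 h.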

For assay [13], the target named is Ubiquitin carboxyl-terminal hydrolase 1 (Homo sapiens) (UniProt O94782). Nature of the assay: Inhibitors of USP1/UAF1: Pilot qHTS (AID 504865; active = well fitted curve in the direction sought with a large enough effect; an effect the other way counts as inactive or inconclusive; also: nearly all actives have a fitted effect of over 35% in size; also: potency is read from the fitted curve at half-maximal effect). The conditions noted are these: purified USP1/UAF1, Ub-rhodamine cleavage fluorescence; series mostly up to 54.9 µM. The gist of the method: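 1nM USP1/UAF1 + cpd, 15 min RT; start w/ Ub-Rho 150nM final; kinetic FL 480/540 nm, 6 reads q60 s. Buffer 50mM HEPES pH 7.8, 0.5mM EDTA, 1mM TCEP, 0.01% Tween-20, 0.1 mg/ml BSA.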
Chain of Ubiquitin carboxyl-terminal hydrolase 1 (Homo sapiens) (O94782 whole entry, looked up): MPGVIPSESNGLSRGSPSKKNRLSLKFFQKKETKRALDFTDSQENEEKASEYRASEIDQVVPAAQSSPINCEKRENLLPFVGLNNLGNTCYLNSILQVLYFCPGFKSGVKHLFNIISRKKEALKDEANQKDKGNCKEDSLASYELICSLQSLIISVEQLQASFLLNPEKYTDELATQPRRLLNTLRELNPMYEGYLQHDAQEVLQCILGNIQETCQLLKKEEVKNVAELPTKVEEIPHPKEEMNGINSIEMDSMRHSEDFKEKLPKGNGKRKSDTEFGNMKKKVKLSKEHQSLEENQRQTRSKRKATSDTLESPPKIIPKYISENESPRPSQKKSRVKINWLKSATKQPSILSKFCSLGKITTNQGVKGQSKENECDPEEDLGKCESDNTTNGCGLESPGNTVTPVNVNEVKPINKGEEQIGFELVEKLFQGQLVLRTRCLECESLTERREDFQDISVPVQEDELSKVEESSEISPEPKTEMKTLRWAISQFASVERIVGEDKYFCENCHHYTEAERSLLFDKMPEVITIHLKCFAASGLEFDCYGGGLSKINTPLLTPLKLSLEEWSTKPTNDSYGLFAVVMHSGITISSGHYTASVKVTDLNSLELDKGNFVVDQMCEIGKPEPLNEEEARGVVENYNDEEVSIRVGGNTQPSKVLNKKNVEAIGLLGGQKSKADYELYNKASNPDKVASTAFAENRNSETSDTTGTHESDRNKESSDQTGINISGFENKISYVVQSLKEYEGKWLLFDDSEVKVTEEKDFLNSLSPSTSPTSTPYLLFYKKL

Assay [14] can be described thus: Primary qHTS for small molecule stabilizers of the endoplasmic reticulum resident proteome: Secreted ER Calcium Modulated Protein (SERCaMP) assay (AID 1508630; active = well fitted curve in the direction sought with a large enough effect; an effect the other way counts as inactive or inconclusive; also: % is scaled to controls: 0 for no effect and ±100 for the full control effect). To be noted: SH-SY5Y GLuc-SERCaMP (Gaussia luciferase released on ER calcium loss) secretion, thapsigargin, luminescence; series mostly up to 38.4 µM. Summed up: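 The SH-SY5Y reporter protocol was run at 3 concentrations up to 38.3 uM (primary) or 11 concentrations (follow-up): 16 h compound, 100 nM thapsigargin for 4 h, then extracellular luciferase luminescence.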

Assay [15] has as its target Cytochrome P450 3A4 (Homo sapiens) (UniProt P08684). The experiment in a line: qHTS Assay for Inhibitors and Substrates of Cytochrome P450 3A4 (AID 884; active = well fitted curve in the direction sought with a large enough effect; an effect the other way counts as inactive or inconclusive; also: potency is read from the fitted curve at half-maximal effect; nearly all actives have a fitted effect of over 50% in size). To be noted: recombinant CYP3A4, Luciferin-PPXE luminescence; series mostly up to 57.1 µM. The gist of the method:
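Luminescent readout of luciferin produced by CYP3A4 (20 nM) dealkylation of Luciferin-PPXE, 25 uM (its KM). NADPH-driven reaction ran 60 min at RT after 10 min compound preincubation; data scaled to 57 uM ketoconazole as 100% inhibition.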

Assay [16] deals with Cytochrome P450 2C19 (Homo sapiens) (UniProt P33261). The experiment in a line: qHTS Assay for Inhibitors and Substrates of Cytochrome P450 2C19 (AID 899; active = well fitted curve in the direction sought with a large enough effect; an effect the other way counts as inactive or inconclusive; also: potency is read from the fitted curve at half-maximal effect; nearly all actives have a fitted effect of over 60% in size). The conditions noted are these: recombinant CYP2C19, luciferin-H EGE luminescence; series mostly up to 57.1 µM. Summed up:
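Human CYP2C19 (5nM) with Luciferin-H EGE at 10uM (its KM) in 50mM KPO4 was preincubated with compound for 10 min at 37C. NADPH regeneration started a 60 min 37C reaction. Luciferin was read by luminescence, normalized to 57uM ketoconazole.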

[17] abbreviates: measured here: cell count channel max response.
[18] abbreviates: measured here: lipid channel max response.

Inconclusive results are not listed. The source made the active and inactive calls. Unless noted, calls follow the shape of the dose curve; as a rule, active = well fitted curve in either direction with a large enough effect (not every such curve was filed as active); inconclusive = small, poorly fitted or top-dose-only effect, or another doubt; inactive = flat fitted curve, though single readings scatter.

Chain of Lysosomal acid glucosylceramidase (Homo sapiens) (P04062 whole entry, looked up): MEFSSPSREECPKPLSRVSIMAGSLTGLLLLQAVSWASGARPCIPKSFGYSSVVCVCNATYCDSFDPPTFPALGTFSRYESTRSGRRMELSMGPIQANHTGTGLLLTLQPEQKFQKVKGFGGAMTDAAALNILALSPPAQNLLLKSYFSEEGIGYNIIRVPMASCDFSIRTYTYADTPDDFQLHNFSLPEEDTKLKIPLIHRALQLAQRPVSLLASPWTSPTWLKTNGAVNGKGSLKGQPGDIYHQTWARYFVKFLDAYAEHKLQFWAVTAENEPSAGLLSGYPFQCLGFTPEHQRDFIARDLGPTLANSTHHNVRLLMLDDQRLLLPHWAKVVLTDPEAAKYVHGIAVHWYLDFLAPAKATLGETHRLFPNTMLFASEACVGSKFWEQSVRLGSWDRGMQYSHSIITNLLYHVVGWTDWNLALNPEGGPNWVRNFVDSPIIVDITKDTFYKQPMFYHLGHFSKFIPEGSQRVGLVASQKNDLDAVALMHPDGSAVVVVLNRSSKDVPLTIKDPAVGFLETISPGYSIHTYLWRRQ
Chain of Glucocorticoid receptor (Homo sapiens) (P04150 whole entry, looked up, the tested form may be a part): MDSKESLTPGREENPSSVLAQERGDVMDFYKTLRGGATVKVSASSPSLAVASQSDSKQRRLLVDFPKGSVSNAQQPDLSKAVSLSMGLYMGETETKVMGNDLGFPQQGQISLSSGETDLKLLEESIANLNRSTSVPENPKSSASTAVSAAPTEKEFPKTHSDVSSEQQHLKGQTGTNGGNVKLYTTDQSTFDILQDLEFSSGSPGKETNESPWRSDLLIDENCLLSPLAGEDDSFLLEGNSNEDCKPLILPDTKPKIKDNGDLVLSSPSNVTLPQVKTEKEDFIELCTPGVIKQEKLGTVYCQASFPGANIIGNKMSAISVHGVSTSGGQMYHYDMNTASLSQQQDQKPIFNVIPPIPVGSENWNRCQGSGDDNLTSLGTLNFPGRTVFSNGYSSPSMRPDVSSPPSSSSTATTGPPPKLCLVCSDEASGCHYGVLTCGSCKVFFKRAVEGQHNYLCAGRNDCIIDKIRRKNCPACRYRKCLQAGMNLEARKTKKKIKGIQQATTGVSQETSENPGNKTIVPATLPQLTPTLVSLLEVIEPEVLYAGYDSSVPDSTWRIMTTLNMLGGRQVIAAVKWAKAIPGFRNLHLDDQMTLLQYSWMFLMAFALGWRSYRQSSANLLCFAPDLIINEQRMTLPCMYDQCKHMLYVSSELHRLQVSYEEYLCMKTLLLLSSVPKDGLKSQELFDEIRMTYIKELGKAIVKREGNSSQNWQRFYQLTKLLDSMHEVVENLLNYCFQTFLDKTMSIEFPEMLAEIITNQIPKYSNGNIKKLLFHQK
Chain of Dual specificity protein kinase CLK4 (Homo sapiens) (Q9HAZ1 whole entry, looked up): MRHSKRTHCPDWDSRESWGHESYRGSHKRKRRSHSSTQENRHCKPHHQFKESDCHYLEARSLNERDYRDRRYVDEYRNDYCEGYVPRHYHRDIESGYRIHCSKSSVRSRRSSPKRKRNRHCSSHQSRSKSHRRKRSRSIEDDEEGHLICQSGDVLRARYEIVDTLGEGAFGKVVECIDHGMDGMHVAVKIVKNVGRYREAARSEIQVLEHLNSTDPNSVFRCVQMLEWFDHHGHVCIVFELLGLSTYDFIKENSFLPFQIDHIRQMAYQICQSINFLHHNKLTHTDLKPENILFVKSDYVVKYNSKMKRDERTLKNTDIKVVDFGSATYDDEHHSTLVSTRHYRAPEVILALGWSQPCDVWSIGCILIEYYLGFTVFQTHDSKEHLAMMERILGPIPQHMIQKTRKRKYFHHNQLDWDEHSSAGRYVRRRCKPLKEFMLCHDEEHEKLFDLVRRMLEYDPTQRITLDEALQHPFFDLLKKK
Chain of Cytochrome P450 3A4 (Homo sapiens) (P08684 whole entry, looked up): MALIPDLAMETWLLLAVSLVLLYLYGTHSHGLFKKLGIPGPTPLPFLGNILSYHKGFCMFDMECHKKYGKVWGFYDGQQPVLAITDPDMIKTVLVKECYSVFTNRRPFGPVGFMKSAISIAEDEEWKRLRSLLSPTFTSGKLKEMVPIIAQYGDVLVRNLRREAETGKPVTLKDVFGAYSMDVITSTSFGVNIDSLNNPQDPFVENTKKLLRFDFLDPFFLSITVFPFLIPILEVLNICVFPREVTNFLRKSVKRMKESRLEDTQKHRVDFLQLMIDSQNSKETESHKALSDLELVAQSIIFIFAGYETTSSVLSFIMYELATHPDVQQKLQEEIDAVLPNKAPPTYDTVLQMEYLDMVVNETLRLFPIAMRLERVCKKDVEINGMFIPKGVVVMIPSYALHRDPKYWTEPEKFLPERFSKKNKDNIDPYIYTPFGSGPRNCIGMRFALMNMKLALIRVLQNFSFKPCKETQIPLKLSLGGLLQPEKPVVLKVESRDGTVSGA
Chain of 3',5'-cyclic-AMP phosphodiesterase 4B (Homo sapiens) (Q07343 whole entry, looked up): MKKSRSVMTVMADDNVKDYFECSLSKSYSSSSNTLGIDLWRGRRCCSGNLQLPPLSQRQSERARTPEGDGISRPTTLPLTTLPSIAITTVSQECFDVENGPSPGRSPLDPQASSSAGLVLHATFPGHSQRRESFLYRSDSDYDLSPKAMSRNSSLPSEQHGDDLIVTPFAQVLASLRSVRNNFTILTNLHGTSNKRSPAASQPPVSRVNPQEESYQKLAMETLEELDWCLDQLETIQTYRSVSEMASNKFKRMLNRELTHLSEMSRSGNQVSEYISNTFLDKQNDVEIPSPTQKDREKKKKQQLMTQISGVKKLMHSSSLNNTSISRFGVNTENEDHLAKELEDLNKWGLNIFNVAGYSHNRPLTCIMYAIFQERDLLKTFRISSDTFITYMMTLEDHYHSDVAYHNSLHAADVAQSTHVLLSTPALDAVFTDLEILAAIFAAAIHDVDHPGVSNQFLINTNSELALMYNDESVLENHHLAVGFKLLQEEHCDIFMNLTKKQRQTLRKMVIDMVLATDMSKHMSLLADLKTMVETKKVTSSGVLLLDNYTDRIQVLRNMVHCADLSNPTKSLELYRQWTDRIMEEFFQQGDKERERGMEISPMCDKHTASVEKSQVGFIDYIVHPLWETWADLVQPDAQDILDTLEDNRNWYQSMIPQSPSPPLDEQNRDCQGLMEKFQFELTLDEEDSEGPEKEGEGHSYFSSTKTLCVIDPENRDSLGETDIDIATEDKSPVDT
Chain of Cytochrome P450 2C19 (Homo sapiens) (P33261 whole entry, looked up): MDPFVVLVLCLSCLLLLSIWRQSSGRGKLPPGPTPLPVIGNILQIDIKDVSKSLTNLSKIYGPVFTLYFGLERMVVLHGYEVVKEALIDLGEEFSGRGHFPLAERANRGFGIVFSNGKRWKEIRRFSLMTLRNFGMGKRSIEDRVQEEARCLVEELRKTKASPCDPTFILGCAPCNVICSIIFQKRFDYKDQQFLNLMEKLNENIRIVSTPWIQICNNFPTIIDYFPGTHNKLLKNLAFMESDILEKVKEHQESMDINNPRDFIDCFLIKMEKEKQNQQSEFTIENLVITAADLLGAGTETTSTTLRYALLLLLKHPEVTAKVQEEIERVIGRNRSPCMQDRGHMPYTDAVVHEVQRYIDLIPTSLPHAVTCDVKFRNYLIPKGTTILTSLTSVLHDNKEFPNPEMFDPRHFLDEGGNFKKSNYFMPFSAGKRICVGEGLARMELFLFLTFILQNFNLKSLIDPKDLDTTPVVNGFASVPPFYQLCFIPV

In the case of `COc1ccc(Oc2ncc3ncc(=O)n(C)c3n2)cc1`, the Potency in assay [1] was > 11.4 µM (inactive); in [3], 3.98 µM (active); in [6], > 9.22 µM (inactive); in [7], > 46 µM (inactive). The activity change, negative = inhibition was -12.2% (inactive) in [2], -6.92% (inactive) in [4] and 5.63% (inactive) in assay [11]. Besides, the activity, negative = inhibition in assay [5] was -7.6% (inactive). Further, in [8], the molecule was called inactive. In addition, the Potency result in assay [9], in [10], in assay [12], in assay [13] and in [14] was “inactive” each time. Further, the max response in [11] (setting [17]) is 9.26%; in assay [11] (setting [18]), 14.1%.
As to `CN(C)c1ncc2ncc(=O)n(C3CC3)c2n1`, the Potency in assay [1] was > 11.4 µM (inactive); in assay [3] it was 3.16 µM (active); in assay [6] it was > 9.22 µM (inactive); in assay [7], > 46 µM (inactive). The activity change, negative = inhibition in [2] is 0.558% (inactive); in [4], -1.2% (inactive); in [11] it was 7.21% (inactive). Further, the activity, negative = inhibition in assay [5] is -11.1% (inactive). For the same molecule, the molecule was classed as inactive in assay [8]. Besides, the Potency result in [9], in [12] and in [14] was “inactive” each time. Also, the max response stood at 15.8% in [11] (setting [17]) and 22.4% in [11] (setting [18]).
Turning to `CCNc1ncc2nc(C)c(=O)n(C)c2n1`, the Potency in assay [1] was > 11.4 µM (inactive); in assay [3], 5.01 µM (active); in assay [6], > 9.22 µM (inactive); in assay [7], > 46 µM (inactive). In addition, the activity change, negative = inhibition in assay [4] was 2.38% (inactive); in assay [11], 2.6% (inactive). Also, the activity, negative = inhibition in [5] was -8.23% (inactive). Further, the molecule was called inactive in assay [8]. In addition, the max response stood at 22.7% in assay [11] (setting [17]) and 26.7% in assay [11] (setting [18]). For the same molecule, the Potency entry in [12], in assay [13] and in assay [14] was “inactive” in each case.
As to `COc1ccccc1CNc1ncncc1-c1cccnc1`, the Potency in assay [1] was > 11.4 µM (inactive); in assay [3], 0.794 µM (active); in assay [6] it was > 46 µM (inactive); in assay [7], > 46 µM (inactive); in assay [15], 0.794 µM (active). Moreover, the results for the activity change, negative = inhibition in [2], in [4] and in [11] were 3.62% (inactive), 2.12% (inactive) and 3.76% (inactive), respectively. The activity, negative = inhibition in assay [5] was 5.57% (inactive). Further, the result in assay [8] was inactive. Moreover, the Potency result in assay [10], in assay [12] and in assay [14] was “inactive” throughout. Moreover, the max response in [11] (setting [17]) came out at 11.7%; in [11] (setting [18]), 13.8%.
Turning to `Cc1ccccc1-c1nc(NCc2cccs2)c2ccccc2n1`, the activity change, negative = inhibition in assay [4] is -9.98% (inactive); in assay [11], 5.52% (inactive). Moreover, in assay [5], the activity, negative = inhibition was -16.7% (inactive). For the same molecule, the Potency in assay [6] is > 46 µM (inactive); in assay [7], > 46 µM (inactive); in [13], 14.1 µM (active). The outcome in assay [8] was inactive. Moreover, the figures for the max response in [11] (setting [17]) and in [11] (setting [18]) were -1.85% and 1.44%, respectively. In addition, the Potency result in assay [12] and in [14] was “inactive” each time.
Consider `COc1ccccc1-c1cc(NCc2ccccc2)ncn1`, for which the Potency is > 11.4 µM (inactive) in assay [1]; 2.51 µM (active) in assay [3]; > 46 µM (inactive) in [6]; > 46 µM (inactive) in assay [7]; 7.94 µM (active) in [16]; 22.4 µM (active) in [13]. The figures for the activity change, negative = inhibition in assay [2], in [4] and in assay [11] were 3.71% (inactive), -5.25% (inactive) and 2.28% (inactive), respectively. Besides, the activity, negative = inhibition in assay [5] was 2.32% (inactive). Moreover, in [8], the result was inactive. Further, the max response in assay [11] (setting [17]) amounted to 10.9%; in [11] (setting [18]), 10.5%. Besides, the Potency result in assay [12] and in assay [14] was “inactive” each time.

The record behind these values is PubChem BioAssay (NCATS).
